Compound activity: PubChem, Sanford-Burnham Center for Chemical Genomics
In the library only some 4% were active in any assay of this set; here they are far more common.
KKLEB cytotox: cytotoxicity in KKLEB CF airway cells, primary screen, cytotoxicity control for CF NF-kB inhibitor project, cell-based, uHTS, fluorescence assay plates | 0.36% of 360,000 active | activity change (cytotoxicity), % at 5 µM | KKLEB CF airway cells viability, ATPlite luminescence, overnight; active compounds read low; cells stimulated with P. aeruginosa culture filtrate;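 active = corrected activity change at or below -50% at 5 µM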
HIF-2a inh: HIF-2a reporter inhibitors, primary screen, luminescence, 786-0 RCC cells | 786-0 RCC cells HIF-2a reporter, luciferase luminescence, overnight | inhibition, % at 18.8 µM | 0.72% of 360,000 active | AID 624352, 2012;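 active = inhibition of the luminescence signal of 40% or more relative to plate controls, in a single-dose primary screen at 18.75 µM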
TROY NFkB inh: inhibitors of TROY-driven NF-kB signaling, primary screen, Q293 LMP1-TROYcd cells, NF-kB luciferase, uHTS; inhibition, % at 10 µM; Q293 LMP1-TROYcd NF-kB luciferase reporter, 4 h; AID 1347056, 2019; 0.98% of 360,000 active;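 active = compounds whose plate-normalised and pattern-corrected inhibition of the luciferase reporter signal at the single screening dose is 50% or more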
TWEAK-Fn14 inh: inhibitors of TWEAK-Fn14 signaling, primary screen, luciferase reporter cells, uHTS. TWEAK-stimulated Fn14 reporter cells, luciferase luminescence, 8 h. inhibition, % at 10 µM. 2% of 360,000 active. AID 1159606, 2016; in the data active = inhibition above about 50%
CF NFkB inh: inhibitors of PAF-induced NF-kB signaling, primary screen, cell-based, GFP fluorescence, uHTS; KKLEB NF-kB-GFP reporter, GFP fluorescence overnight; inhibition, % at 5 µM; 0.86% of 360,000 active; AID 588850, 2011;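 active = at least 50% inhibition at 5 µM, scaled per plate between neutral and stimulator controls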;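 note: PAF is a Pseudomonas aeruginosa culture filtrate used as stimulus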
Peg3 prom inh: Peg3 promoter-driven luciferase inhibitors, primary screen, cell-based, HeLa, luciferase luminescence; HeLa PEG-Prom luciferase reporter, overnight; AID 588405, 2011; inhibition, % at 20 µM; 1.7% of 360,000 active;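 active = inhibition of at least 50% at 20 µM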
Large screens that a line does not name were inactive.

C=CCN1C(=O)/C(=C\c2ccc(Cl)cc2)N=C1SCC(=O)NCCC	none
Cc1ccc(-c2ccc(/C=N\NC(=O)c3cc4c(ccc5ccccc54)o3)o2)cc1[N+](=O)[O-]	Peg3 prom inh 90.8
CC(C)(C)OC(=O)CNC(=O)c1[nH]cnc1C(=O)Nc1ccc(CNC(=O)OC(C)(C)C)cc1	Peg3 prom inh 66
CCOC(=O)c1c(NC(=O)COc2ccccc2C#N)sc2c1CC(C)(C)NC2(C)C	none
COc1ccc2c(c1)CC/C(=C\c1ccc(OC)c(Cn3nc(C)cc3C)c1)C2=O	none
C#CCOC(=O)CN1C(=O)c2cccc3cccc(c23)C1=O	none
N/C(=N\NC(=O)Nc1ccc(Cl)cc1)c1ccccn1	TROY NFkB inh 64.0
CCOC(=O)N1CCN(C(=O)C2CCN(C(=O)c3ccccc3C)CC2)CC1	Peg3 prom inh 107
O=C(Nc1ccc2c(c1)OCO2)c1csc([C@@H]2C[C@H](O)[C@@H](CO)O2)n1	none
O=C(CCc1nc(-c2ccc(Cl)cc2)no1)NCc1ccccc1CN1CCOCC1	TROY NFkB inh 84.2
N/C(=N\OC(=O)COc1ccc(Br)cc1Cl)c1ccccn1	TWEAK-Fn14 inh 66.4
Cc1cccc(/C=C2/Sc3ccc(C(=O)NCCCN4CCOCC4)cc3NC2=O)c1	Peg3 prom inh 65
CC(=O)n1c2c(c3ccccc31)OC(N)=C(C#N)C2c1ccc(C(C)C)cc1 (stereo not drawn)	TROY NFkB inh 79, TWEAK-Fn14 inh 89
O=C(COc1cc(O)c2c(=O)cc(-c3ccccc3)oc2c1)c1ccccc1	none
CCN1C(=O)CSc2ccc(C(=O)NC3CCCCC3)cc21	none
CCN1/C(=C/c2ccc3cc(C)ccc3[n+]2C)Sc2ccc3sccc3c21	HIF-2a inh 42.4, Peg3 prom inh 110.6
CCOC(=O)C1CCCN(C(=O)c2ccc(OC(C)=O)cc2)C1 (stereo not drawn)	none
O=C1CN(C(=O)COC(=O)c2cccnc2Cl)c2ccccc2N1	none
CCOc1ccc(C(=O)NCC(=O)N2CCCC2)cc1	none
COCCn1c(C)cc(C(=O)CSc2nc3ccccc3o2)c1C	none
Cc1c(C(=O)N2CCOCC2)c(S(=O)(=O)Nc2ccc(Br)cc2F)c(C)n1C	none
O=C(NCC1CCCN(Cc2ccc3nonc3c2)C1)c1cccc(C(F)(F)F)c1 (stereo not drawn)	Peg3 prom inh 50.8
COc1cc2c(cc1NC(=O)C(Cl)Cl)-c1ccc(NC(=O)C(Cl)Cl)cc1C2	TWEAK-Fn14 inh 81, Peg3 prom inh 96
COc1ccc(/C=C/C(=O)Nc2ccccc2C(=O)O)cc1OC	TROY NFkB inh 84.2, TWEAK-Fn14 inh 98.5
Cc1cc(C)cc(NC(=O)CCCCCN2C(=O)[C@@H]3Cc4ccccc4CN3C2=O)c1	TWEAK-Fn14 inh 55
O=C(Nn1c(-c2ccncc2)nc2ccccc2c1=O)c1ccccc1Br	none
CNC(=O)c1[nH]cnc1C(=O)Nc1ccccc1	none
C[C@@H]1CN([C@@H](C)CO)C(=O)c2cc(NC(=O)Nc3ccc(F)cc3)ccc2O[C@@H]1CN(C)Cc1ccc(Oc2ccccc2)cc1	Peg3 prom inh 80
O=C(Nc1cccnc1)Nc1cccc(F)c1	none
O=C(Nc1ccccc1Cl)c1ccc2c(=O)n3c(nc2c1)CCC3	none
OC(CNCCc1ccc(C(F)(F)F)cc1)COC(c1ccccc1)c1ccccc1 (stereo not drawn)	Peg3 prom inh 111.0
COc1ccc(CN(C)C[C@@H]2OCCCC[C@H](C)Oc3ccc(NC(=O)Nc4ccc(F)cc4)cc3C(=O)N([C@H](C)CO)C[C@H]2C)cc1	Peg3 prom inh 74
O=C(c1cccc(C(=O)N2CCC(O)(c3ccccc3)CC2)c1)N1CCC(O)(c2ccccc2)CC1	none
COc1ccc(NC(C)C(=O)N/N=C/c2c(O)ccc3ccccc23)cc1 (stereo not drawn)	Peg3 prom inh 57
COc1ccc(-n2cc(CN(C)C3CCOCC3)c(-c3cccc(F)c3)n2)cc1	none
